Experimental data taken from PubChem BioAssay (Tox21).
Inconclusive results are not listed. A number with no mark means an inactive call. Active and inactive are the calls of the source. The call rests on the fitted dose curve.

test: qHTS assay to identify small molecule antagonists of the sonic hedgehog signaling (Shh) pathway (AID 1259369); conditions: NIH/3T3 Gli1-Luc reporter, Shh antagonist, luminescence 24 h; series mostly up to 92.4 µM; activity change, negative = inhibition: at the top concentration; further: nearly all actives have a fitted effect of over 45% in size
Description: U.S. Tox21 Program National Center for Advancing Translational Sciences [NCATS] NIH Chemical Genomics Center [NCGC] U.S. Environmental Protection Agency [EPA] National Institutes of Environmental Health Sciences [NIEHS] National Toxicology Program [NTP] U.S. Food and Drug Administration [FDA] Tox21 Assay Overview: The sonic hedgehog (Shh) pathway is essential for normal embryonic development. Dysregulation of the Shh pathway can cause severe developmental defects in organs. Therefore chemicals that interfere with the pathway are potential developmental toxicants. A cell line designated 3T3Gli1-Luc (DMB/OARSA/CFSAN/FDA, Laurel, MD), a NIH/3T3 derived clone containing stably integrated Gli1-Luc reporter is used to detect chemical interference of the Shh pathway, by changes in the expression of the firefly Luc gene under the control of the Gli1 transcriptional response element. This cell line was used to screen Tox21 libraries for identifying and prioritizing the potential developmental toxicants that interfere Shh pathway. Conditioned medium-stimulated mode was used to screen for chemicals inhibiting Shh signaling.
Tox21 Assay Protocol Summary: 3T3 Gli1-Luc cells were dispensed at 2,000 per well in 5uL of culture medium into white solid bottom 1536-well plates (Greiner Bio-One, Monroe, NC) using a Multidrop Combi (Thermo Scientific, Waltham, MA) dispenser. The assay plates were incubated at 37 C and 5% CO2 for 4hr, and then 23nL of compounds dissolved in DMSO and positive control were transferred using a Pintool station (Wako, San Diego, CA). The compound transfer was followed by the addition of 1ul conditioned medium or assay buffer using two separate tips of Flying Reagent Dispenser (FRD, Aurora Discovery, San Diego, CA). The assay plates were incubated at 37C and 5% CO2 for 24hr. For luciferase read, 4uL of Amplite Luciferase reporter gene assay reagent (AAT Bioquest, Inc. Sunnyvale, CA) was added to each well of the assay plates using FRD and incubated at room temperature for 30min. The luminescence signal was measured using a ViewLux plate reader (Perkin Elmer, Shelton, CT).
On the % scale 0 is the no-effect control and ±100 the full control effect; potency means the concentration at half of the fitted maximal effect.

Row | Structure (SMILES) | activity change, negative = inhibition | Potency
1 | CCOC(=O)N(C)N=O | 1.01% | –
2 | O=C(NC(O)C(Cl)(Cl)Cl)NC(O)C(Cl)(Cl)Cl (stereo not given) | -1.54% [at 42.5 µM] | –
3 | CC(=NC#N)N(C)Cc1ccc(Cl)nc1 | 2.68% | –
4 | CCCCS(=O)(=O)Cl | -4.17% | –
5 | C=C1C[C@@H]2[C@H](CC[C@]3(C)C(=O)CC[C@@H]23)[C@@]2(C)C=CC(=O)C=C12 | – | 6.68 µM (active)
6 | O=c1[nH]oc2c1CCNC2 | 13.6% [at 42.5 µM] | –
7 | O=[N+]([O-])CCO | -6.78% | –
8 | CN(C)C1CCCCC1 | 18.4% | –
9 | O=C(Cl)/C=C/C(=O)Cl | -7.1% | –
10 | C=C(C)[C@H]1CN[C@H](C(=O)O)[C@H]1CC(=O)O | 5.58% [at 42.5 µM] | –
11 | ClC1=C(Cl)C2(Cl)C(CBr)CC1(Cl)C2(Cl)Cl (stereo not given) | – | inactive
12 | CN1C(=O)COc2c(C(=O)NC3CN4CCC3CC4)cc(Cl)cc21 (stereo not given) | 4.8% [at 42.5 µM] | –
13 | CCOC1Oc2ccc(OS(C)(=O)=O)cc2C1(C)C (stereo not given) | -21.1% | –
14 | CCC1(CC)C(=O)C=CNC1=O | -2.73% [at 42.5 µM] | –
15 | CCOC(=O)CCl | -10.9% | –
16 | CN1COCN(Cc2cnc(Cl)s2)/C1=N\[N+](=O)[O-] | -0.605% | –
17 | CCOP(=S)(OCC)SCCl | 24.8% | –
18 | CCC1(c2ccccc2)CCC(=O)NC1=O (stereo not given) | 9.94% [at 42.5 µM] | –
19 | CN(CCO)CCO | 14.6% | –
20 | COC(=O)[C@@H](N)CCCN/C(N)=N/[N+](=O)[O-] | 11.7% [at 42.5 µM] | –

Row | Structure (SMILES) | activity change, negative = inhibition | Potency
21 | CCOC(=O)NC(C)(C)Cc1ccc(Cl)cc1 | -7.26% [at 42.5 µM] | –
22 | C[N+]1(C)CCCCC1 | -4.57% | –
23 | O=c1[nH]c2ccccc2o1 | -0.515% | –
24 | CCC(C)C(C)(COC(N)=O)COC(N)=O (stereo not given) | 20.3% [at 42.5 µM] | –
25 | CCOC(=O)c1ncn2c1CN(C)C(=O)c1c(I)cccc1-2 | 12.5% [at 42.5 µM] | –
26 | CCCCCCC1CCOC1=O (stereo not given) | 47.6% | –
27 | C[C@@H](N)[C@@H](O)c1ccccc1 | 24.2% [at 42.5 µM] | –
28 | O=C1CCCCC1Cl (stereo not given) | 0% | –
29 | O=C(O)C(Cl)Br (stereo not given) | 0% | –
30 | C=CCC1(C(C)CC)C(=O)NC(=O)NC1=O (stereo not given) | 18.1% [at 42.5 µM] | –
31 | CC(=O)CN(CC(C)=O)N=O | 5.19% | –
32 | O=C(Cl)C(Cl)Cl | 0.448% | –
33 | CCc1cc(OC)c(C[C@H](C)N)cc1OC | -16.4% | –
34 | Clc1cc2c(cc1Cl)Oc1cc(Cl)c(Cl)cc1O2 | -6.77% [at 0.349 µM] | –
35 | O=P(O)(O)CN(CP(=O)(O)O)CP(=O)(O)O | 7.02% | –
36 | C1CN2CCC1CC2 | 2.49% [at 42.5 µM] | –
37 | CCN(CC)CCOC(=O)C(O)(c1ccccc1)c1ccccc1 | 9.2% [at 42.5 µM] | –
38 | COc1cccc(C=O)c1 | 24.5% | –
39 | CC[C@H](N)c1ccccc1 | 0.0059% | –
40 | CCCOC(=O)c1cncn1C(C)c1ccccc1 (stereo not given) | 9.97% [at 42.5 µM] | –
